# Assay results as given in PMC4552634, “A New Set of Chemical Starting Points with Plasmodium falciparum Transmission-Blocking Potential for Antimalarial Drug Discovery” (PLoS ONE, 2015).
# The whole screen tested about 13,000 compounds, of which about 3,200 (25%) showed an effect of 50% or more. This is one part of the list.
# Tested on: P. falciparum stage V gametocytes
# Set-up: BacTiter-Glo ATP luminescence viability of purified stage V gametocytes in 384-well plates, per cent inhibition versus DMSO
# Details: 48 h, 5 µM; inhibitor
row,SMILES,% Inhibition
1,CS(=O)(=O)c1cccc(-c2cnc3[nH]cc(-c4ccc(CCC(=O)O)cc4)c3c2)c1 [TCMDC-136223],14.42%
2,COc1ccc2nc(-c3ccccc3)cc(NN=Cc3ccncc3)c2c1 [TCMDC-142041],-9.454%
3,Cc1cccc(-c2ccc(CNC3CCN(CC4Cn5c(=O)ccc6ccc(F)c4c65)CC3)cn2)c1 (stereo not drawn) [TCMDC-134413],-59.7%
4,Cc1c(S(=O)(=O)Nc2ccc3nccc(N4CCN[C@H](C)C4)c3c2)sc2ccc(Cl)cc12 [TCMDC-139483],-5.538%
5,CC1CCC(C(C)C)C(OC(=O)CSc2nnc3c(n2)[nH]c2ccccc23)C1 (stereo not drawn) [TCMDC-124002],54.66%
6,Clc1ccc(OCc2ccccc2)c(-c2nc(-c3nc4ncc(Br)cc4[nH]3)cs2)c1 [TCMDC-136729],-65.34%
7,CCc1cn2c3c(cc(C(=O)N[C@@H](Cc4cccc(F)c4)[C@H](O)CNC4CCOCC4)cc13)N(C)S(=O)(=O)CC2 [TCMDC-135661],11.24%
8,O=C(/C=C/c1ccc(C(F)(F)F)cc1)NCCCCCN1CCCN(C(=O)Nc2ccc(Cl)cc2)CC1 [TCMDC-136106],-46.09%
9,COC(=O)c1cccc(CNCc2ccc(-c3ccc(-c4nc5cc(C(F)(F)F)ccc5[nH]4)cc3)cc2)c1.O=C(O)C(F)(F)F [TCMDC-132954],-38.93%
10,O=C(N[C@H]1CCN(Cc2ccc(OCCN3CCNCC3)c3ccccc23)C1)c1ccc(Cl)c(Cl)c1 [TCMDC-140269],83.44%
11,O=C(Nc1ccc(OC2CCN(Cc3ccc(F)cc3)CC2)cc1)c1cccs1 [TCMDC-133741],27.9%
12,Clc1cc(Br)ccc1-c1ccc(CNCC2CCNCC2)o1 [TCMDC-124617],29.69%
13,NC(=O)COc1cccc2c1CCN(CCN1CCC(NC(=O)c3ccc(-c4ccc(Cl)cc4)cc3)CC1)C2 [TCMDC-135479],-28.95%
14,CCOc1cc(OCC)c2ccccc2c1CNCCCCCCNCc1c(OCC)cc(OCC)c2ccccc12 [TCMDC-137982],121.9%
15,COc1cc2ccccc2c(OC)c1CCNCCCCNCCc1c(OC)cc2ccccc2c1OC [TCMDC-137842],116.9%
16,CC(C)[C@H](NC(=O)c1c(F)cccc1F)C(=O)Nc1ccc(Cc2nc3ccccc3s2)cc1 [TCMDC-125031],63.22%
17,N#Cc1ccc2c(c1)CN(C1CCC(NC(=O)/C=C/c3cc(C(F)(F)F)cc(C(F)(F)F)c3)CC1)CCC2 (stereo not drawn) [TCMDC-133502],-43.57%
18,O=C(NCc1cccc(F)c1)Nc1cccc(-c2cccc(-c3nc4ccccc4[nH]3)c2)c1 [TCMDC-133290],0.3342%
19,CCCC(C(=O)OCCN(CC)CC)(c1ccc(Cl)cc1)c1ccc(Cl)cc1 [TCMDC-141994],16.96%
20,OC1CCN(c2cc(-c3ccccn3)nc(-c3ccccn3)n2)CC1 [TCMDC-123786],41.56%
21,Cc1nc2nc(N)nc(N)c2c(C)c1Cc1c(Cl)cccc1Cl [TCMDC-137638],65.23%
22,COc1ccc2nc(C)cc(NN=Cc3cccc(F)c3)c2c1 [TCMDC-142084],32.42%
23,N#Cc1ccc2[nH]cc(C(=O)CCCCCN(Cc3ccccc3)Cc3ccccc3)c2c1 [TCMDC-131257],33.92%
24,CS(=O)(=O)NCCCNCc1cccc(-c2ccc(-c3nc4ccc(C(F)(F)F)cc4[nH]3)cc2)c1 [TCMDC-133079],-16.43%

row,SMILES,% Inhibition
1,CCOc1ccc(Br)cc1/C=C/C(=O)Nc1ccc(C2CCN(C)CC2)cc1 [TCMDC-134194],61.62%
2,COc1cccc(C2CCN(CCN3CCC(CNC(=O)c4ccc(-c5ccc(C(F)(F)F)cc5)cc4)CC3)CC2)c1 [TCMDC-138830],71.94%
3,CC[C@H]1CN(CCCC(=O)c2ccccc2)CC[C@H]1CCCc1ccnc2ccc(OC(=O)c3ccccc3)cc12 [TCMDC-131478],92.9%
4,O=C(O)C(F)(F)F.O=C1CCCN1CCCNCc1ccc(-c2cccc(-c3nc4ccccc4[nH]3)c2)cc1 [TCMDC-132549],-11.63%
5,CCCc1cc(C(=O)N[C@@H](Cc2ccccc2)[C@H](O)CNC(C)C)c(F)c(N2CCCC2=O)c1 [TCMDC-135418],10.92%
6,Cc1cc(N2CCCC2)nc(Nc2ccc(NC(=O)Cc3ccccc3)cc2)n1 [TCMDC-124967],-3.146%
7,O=C(/C=C/c1ccc(Cl)c(Cl)c1)NCCCCCCN1CCN(C(=O)Nc2ccc(C(F)(F)F)cc2)CC1 [TCMDC-135824],-51.85%
8,Cc1cc(Nc2cccc(C(F)(F)F)c2)nc(N)n1 [TCMDC-124264],7.363%
9,COc1ccc(NC(=O)[C@H](CC(C)C)Nc2cc(C)nc(NCCc3ccc(F)cc3)n2)cc1 [TCMDC-134793],11.38%
10,O=C(Nc1cccc(-c2ccc(-c3nc4ccc(C(F)(F)F)cc4[nH]3)cc2)c1)c1csnn1 [TCMDC-136905],5.589%
11,CS(=O)(=O)c1ccccc1CNC(=O)c1ccc(-c2cccc(-c3nc4cc(C(F)(F)F)ccc4[nH]3)c2)cc1 [TCMDC-132504],-46.91%
12,Cc1[nH]c2c(c(=O)c1Cl)-c1ccc(Oc3cccc(C(F)(F)F)c3)cc1C2=O [TCMDC-136022],56.81%
13,CCNC(=O)CCc1cccc(Br)c1 [TCMDC-137648],26.26%
14,Nc1ncc(-c2cn[nH]c2)cc1-c1nc2ccc(F)cc2[nH]1 [TCMDC-133559],26.39%
15,Oc1cccc(Nc2ccnc3cc(-c4cc5ccccc5o4)ccc23)c1 [TCMDC-138287],-55.42%
16,CCc1ccc(CN2CCC(NC(=O)c3ccc(-c4ccc(N(C)C)cc4)s3)CC2)cc1 [TCMDC-134344],-78.7%
17,O=C(NCCCCCN1CCC(c2c[nH]c3ccccc23)CC1)c1ccc(Cl)c(Cl)c1 [TCMDC-139112],-15.31%
18,CC[C@H]1CN2CC[C@@H]1C[C@H]2[C@H](O)c1cc(N2CCC(O)CC2)nc2ccc(OC)cc12 [TCMDC-141415],17.87%
19,Cc1nc(-c2nc(N3CCC(O)CC3)ncc2-c2ccsc2)sc1C [TCMDC-133149],35.11%
20,Oc1cc(Nc2ccnc3cc(-c4ccc(CN5CCCCC5)o4)ccc23)c(Cl)cc1F [TCMDC-138485],11.9%
21,COc1ccc(CNC(=O)NC2CCN(c3ccnc(Nc4ccc(OC)cc4)n3)C2)cc1 (stereo not drawn) [TCMDC-133607],11.17%
22,COc1cc2nc(N3CCC(CNC(=O)c4ccc(-c5ccc(C(=O)N(C)C)cc5OCCO)cc4)CC3)nc(N)c2cc1OC [TCMDC-138766],-18.75%
23,Cc1cc(-c2cccc(CNC3CCN(C)CC3)c2)ccc1S(=O)(=O)NCCc1ccccn1 [TCMDC-132381],33.36%
24,COc1ccc([N+](=O)[O-])cc1N(Cc1ccccc1-c1ccccc1)S(=O)(=O)c1ccc(C(F)(F)F)cc1 [TCMDC-141595],-1.284%

row,SMILES,% Inhibition
1,CCCCc1ccc(NC(=O)Nc2ccc3c(c2)CCNCC3)cc1 [TCMDC-141500],0.2373%
2,CCC(NCc1ccc(-c2cncc(C(=O)NCC(C)C)c2)cc1)c1ccccc1 (stereo not drawn) [TCMDC-134237],15.84%
3,COc1cccc(CN2CCCN(Cc3cccc(NC(=O)c4ccc(-c5ccccc5)cc4)c3)CC2)c1 [TCMDC-141847],-61.09%
4,CC(CN(C)C)C(=O)Nc1cccc(-c2ccc(-c3nc4ccc(C(F)(F)F)cc4[nH]3)cc2)c1 (stereo not drawn) [TCMDC-137112],-57.5%
5,O=C(Nc1cccc(CN2CCCN(Cc3ccc(O)cc3)CC2)c1)c1ccc(Cl)c(Cl)c1 [TCMDC-141834],-18.14%
6,CC1CN(Cc2ccccc2)CCN1c1ccc(NC(=O)c2ccc(F)cc2)cc1 (stereo not drawn) [TCMDC-135002],-13.42%
7,O=C(O)CCCN1CCCC(=C(c2ccccc2)c2ccccc2)C1 [TCMDC-141969],-38.14%
8,O=C(/C=C/c1ccc(Cl)c(Cl)c1)NC1CCN(Cc2ccc(O)cc2)CC1 [TCMDC-141741],16.03%
9,COc1ccccc1CN1CCC(CNC(=O)c2cc(-c3cccc(C(F)(F)F)c3)cs2)C1.O=C(O)C(F)(F)F (stereo not drawn) [TCMDC-134450],-43.84%
10,CCN(CC)CCN(Cc1ccc(-c2ccc(C(F)(F)F)cc2)cc1)C(=O)Cn1c(CCc2ccc(F)cc2)nc(=O)c2ccccc21 [TCMDC-140943],79.23%
11,COc1ccc(CNCc2cccc(-c3ccc(-c4nc5ccccc5[nH]4)cc3)c2)cc1.O=C(O)C(F)(F)F [TCMDC-132718],76.66%
12,Cc1cc(NC(=O)Nc2cccc(N(C)C)c2)c2ccccc2n1 [TCMDC-138955],-40.58%
13,COc1cc(OC)nc(C(Sc2ccc(NC(=O)c3cccs3)cc2)c2ccccc2)n1 (stereo not drawn) [TCMDC-124257],44.54%
14,CC(C)(C)NCCN(Cc1ccc(-c2ccc(C(F)(F)F)cc2)cc1)C(=O)Cn1c(SCc2ccc(F)cc2)nc(=O)c2c1CCC2 [TCMDC-140978],110.1%
15,CCCNCc1ccc(-c2ccc(CN(C(=O)c3nn(-c4ccccc4)nc3C)C3CCOCC3)cc2)nc1 [TCMDC-141547],9.201%
16,CN1CCN(CCCN(Cc2csc(-c3ccc(CNCc4ccccc4)cc3)n2)S(=O)(=O)c2cccc3cccnc23)CC1 [TCMDC-141598],96.08%
17,NC(N)=NC(=O)Nc1cc(Cl)c(Cl)c(Br)c1 [TCMDC-137463],-17.34%
18,CCCCCCNC(=O)C1Cc2c([nH]c3cc(Cl)ccc23)C2(CCN(CCC)CC2)N1 (stereo not drawn) [TCMDC-141297],-77.49%
19,N#CN1CC[C@@H](OC(=O)N[C@@H]2C[C@H]2c2ccccc2)C1 [TCMDC-133724],29.13%
20,Cc1ccc(C(=O)Nc2ccc(C)c(OC3CCN(Cc4ccco4)C3)c2)cc1 (stereo not drawn) [TCMDC-133986],48.65%
21,CCCOc1c(CCNCCCCNCCc2ccc3ccccc3c2OCCC)ccc2ccccc12 [TCMDC-137950],113.4%
22,Cc1cc(=O)[nH]c(NC#N)n1 [TCMDC-123468],11.83%
23,Cn1nccc1C(=O)NCCNCc1cccc(-c2cccc(-c3nc4cc(C(F)(F)F)ccc4[nH]3)c2)c1.O=C(O)C(F)(F)F [TCMDC-133008],12.04%
24,Cc1ccc(S(=O)(=O)N2CCN(C(=O)c3cc(-c4ccccc4)n[nH]3)CC2)cc1 [TCMDC-124401],-51.82%
